According to PubChem BioAssay (EPA / NIEHS):
Several values for one entry are separate records, joined by “and”; a condition that tells them apart may be missing. Identical values can stand only once. Inconclusive results are not listed. Activity calls are given as the source filed them. Rule for the calls: active = hit-call score of the fitted dose curve at least 0.9, where 1 is the maximum; inconclusive = response in the unintended direction; inactive = score below 0.9.

What follows are molecules tested against Cellular tumor antigen p53 (Homo sapiens) (UniProt P04637) (assay: TOX21_p53_BLA_p3_ratio: Tox21 HCT-116 p53 Agonism Beta-lactamase Assay, Ratio, Phase 3 (AID 2283596)).
Sequence of Cellular tumor antigen p53 (Homo sapiens) (P04637 whole entry, looked up): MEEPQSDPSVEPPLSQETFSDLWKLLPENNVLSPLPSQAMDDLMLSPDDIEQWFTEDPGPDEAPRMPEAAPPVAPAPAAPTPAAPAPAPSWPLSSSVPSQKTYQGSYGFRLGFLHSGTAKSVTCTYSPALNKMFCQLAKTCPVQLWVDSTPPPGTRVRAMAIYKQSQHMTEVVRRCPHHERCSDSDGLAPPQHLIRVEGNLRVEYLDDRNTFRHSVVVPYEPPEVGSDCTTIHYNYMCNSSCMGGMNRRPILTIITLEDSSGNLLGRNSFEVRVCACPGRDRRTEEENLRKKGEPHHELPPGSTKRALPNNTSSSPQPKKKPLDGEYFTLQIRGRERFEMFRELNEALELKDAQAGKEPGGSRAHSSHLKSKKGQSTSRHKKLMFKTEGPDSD
Procedure, shortened: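 Cells were seeded at 4000/well, rested 5 h at 37C, then dosed with DMSO compound solutions (217-fold dilution) for 16 h. CCF4-AM substrate was loaded for 2 h at room temperature, and the 460/530 nm emission ratio was fitted for gain of signal versus DMSO.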

| Compound | outcome | AC50 |
| --- | --- | --- |
| CC(=O)Nc1ccc(C)cc1C | inactive | – |
| Cc1ccc(S)cc1 | inactive | – |
| O=C(O)c1cn(-c2ccc(F)cc2)c2cc(N3CCNCC3)c(F)cc2c1=O | inactive | – |
| COc1cc(C=O)ccc1OC(=O)C(C)C | inactive | – |
| CC(=O)OCc1ccc2c(c1)OCO2 | inactive | – |
| O=c1cc(-c2ccccc2)oc2cc(O)cc(O)c12 | inactive | – |
| CC(C)=CCC[C@](C)(O)[C@@H]1CC=C(C)CC1 | inactive | – |
| O=C(O)CCCCCCCC(=O)O | inactive | – |
| Nc1cccc(S(=O)(=O)c2cccc(N)c2)c1 | inactive | – |
| BrC1CCC(Br)C(Br)CCC(Br)C(Br)CCC1Br (stereo unspecified) | – | 65.6 µM (active) and 38.4 µM (active) |
| Nc1cc([N+](=O)[O-])ccc1O | inactive | – |
| CC1=CCC2C(C1)C2(C)C (stereo unspecified) | inactive | – |
| Clc1nc(C(Cl)(Cl)Cl)c(Cl)c(Cl)c1Cl | inactive | – |
| O=C(O)COCCN1CCN(C(c2ccccc2)c2ccc(Cl)cc2)CC1 (stereo unspecified) | inactive | – |
| C[Si](O[Si](C)(C)C)O[Si](C)(C)C | inactive | – |
| OC[C@H]1O[C@H](O[C@]2(CCl)O[C@H](CCl)[C@@H](O)[C@@H]2O)[C@H](O)[C@@H](O)[C@H]1Cl | inactive | – |
| FC1(F)C(F)(F)C(F)(F)C2(F)C(F)(C1(F)F)C(F)(F)C(F)(F)C1(F)C(F)(F)C(F)(F)C(F)(F)C(F)(F)C12F (stereo unspecified) | inactive | – |
| Nc1ccc(S(N)(=O)=O)cc1 | inactive | – |
| O=S(=O)(O)c1ccc(O)c2ncccc12 | inactive | – |
| COc1ccc(NC(=O)CC(C)=O)cc1 | inactive | – |
| CN1[C@@H]2CC(OC(=O)[C@H](CO)c3ccccc3)C[C@H]1[C@@H]1O[C@@H]12 (stereo partly specified) | inactive | – |
